From PubChem BioAssay (Tox21)
Values joined by “and” are separate entries in the source; they are usually repeats but may differ in a detail not shown here. Equal entries are not always repeated. Records with an inconclusive call do not appear. Active and inactive are the calls of the source. Unless noted, calls come from the whole dose curve; as a rule, active = well fitted curve in the direction sought with a large enough effect in the repeat runs; inconclusive = weak or mixed curves; inactive = no such curve, though single readings can be large; an effect the other way counts as inactive or inconclusive.

Experiments:
[1] = qHTS assay to identify small molecule agonists of the RXR signaling pathway - cell viability counter screen (AID 1159529);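 note: HEK 293T cells carrying an RXR-alpha UAS beta-lactamase reporter; series mostly up to about 77 µM; nearly all actives have a fitted effect of over 50% in size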
Procedure, shortened: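 Counter screen: CellTiter-Glo luminescence. Cells: RXR-alpha-UAS-bla HEK 293T. Medium: 2% charcoal-stripped FBS. Treatment: 16 h, 37 C. Reagent incubation: 30 min, RT.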

[2] = qHTS assay to identify small molecule antagonists of the retinoid acid receptor (RAR) signaling pathway - cell viability counter screen (AID 1159551); note: nearly all actives have a fitted effect of over 35% in size
Procedure, shortened: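 Cytotoxicity counter screen in C3RL4 cells: 6 h compound exposure with 1 uM retinol (final), viability from cellular ATP by luminescence.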

[3] = qHTS assay to identify small molecule antagonists of the retinoic acid receptor (RAR) signaling pathway (AID 1159552; note: nearly all actives have a fitted effect of over 50% in size)
Procedure, shortened: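 Antagonism of retinol-induced RARE reporter activity was measured in C3RL4 cells. Exposure to compounds and 1 uM final retinol lasted 6 hr at 37 C, with luminescence as endpoint.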

[4] = qHTS assay to identify small molecule agonists of the retinoic acid receptor (RAR) signaling pathway (AID 1159553); note: potency is the fitted concentration of half-maximal effect
Procedure, shortened: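 Agonist activity was scored in C3RL4 cells bearing a retinoic acid response element luciferase construct. Cells were treated with compounds for 6 hr at 37 C, and luciferase signal was measured as luminescence.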

[5] = qHTS assay to identify small molecule antagonists of the estrogen related receptor (ERR) signaling pathway - cell viability counter screen (AID 1224818);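 note: series mostly up to about 46 µM; viability measured after 17.5 h of compound exposure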
Procedure, shortened: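 Cells carrying the ERR pathway reporter were seeded and incubated for 6 hours before compound addition. After a 17.5-hour exposure at 37 C, live-cell protease activity was measured by CellTiter-Fluor fluorescence following 30 minutes of incubation.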

[6] = qHTS assay to identify small molecule antagonists of the estrogen related receptor signaling pathway with the pleiotropic PPARgamma coactivator (PGC) cell viability counter screen (AID 1224822;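 note: series mostly up to about 46 µM; viability read after 17.5 h compound exposure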)
Procedure, shortened: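 Seed PGC/ERR cells (2,000/well); incubate 6 h at 37 C/5% CO2; pin-transfer compounds in DMSO; incubate 17.5 h at 37 C; add CellTiter-Fluor; after 30 min read fluorescence.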

[7] = qHTS assay to identify small molecule antagonists of the estrogen related receptor (ERR) signaling pathway from Tox21 library - cell viability counter screen (AID 1224834); note: nearly all actives have a fitted effect of over 30% in size
Procedure, shortened: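 Cytotoxicity of test substances is gauged in the same ERR cells used for the antagonist screen, after 17.5 h of compound treatment at 37 C, by CellTiter-Fluor fluorescence measured after 30 min.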

[8] = molecular target: Luciferin 4-monooxygenase (Photinus pyralis) (UniProt P08659); test: qHTS assay to identify small molecule inhibitors of firefly luciferase (AID 1224835); note: nearly all actives have a fitted effect of over 25% in size; note: potency is the fitted concentration of half-maximal effect; for activity change, negative = inhibition: series mostly up to about 120 µM
Procedure, shortened: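 Quantitative HTS format; KM concentrations of both substrates. Purified P. pyralis FLuc activity quantified from luminescence images.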

[9] = qHTS assay to identify small molecule agonists of the constitutive androstane receptor (CAR) signaling pathway - cell viability counter screen (AID 1224836); note: series mostly up to about 92 µM; nearly all actives have a fitted effect of over 45% in size
Procedure, shortened: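 Double-stable HepG2 hepatoma cells (hCAR plus CYP2B6-2.2kb) are treated for 23 h at 37 C with test compounds in 15-point concentration series. PK11195 at 0.75 uM final is co-added. Cell viability is quantified by CellTiter-Fluor.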

[10] = qHTS assay to identify small molecule antagonists of the constitutive androstane receptor (CAR) signaling pathway - cell viability counter screen (AID 1224837); note: series mostly up to about 92 µM; nearly all actives have a fitted effect of over 45% in size
Procedure, shortened: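 Multiplexed cytotoxicity read-out for the CAR antagonist screen: double-stable HepG2-CYP2B6-hCAR cells co-treated with 50 nM CITCO (final) and compound over 15 concentrations, incubated 23 hr, then assessed by CellTiter-Fluor fluorescence.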

[11] = molecular target: Nuclear receptor subfamily 1 group I member 3 (Homo sapiens) (UniProt Q14994); test: qHTS assay to identify small molecule antagonists of the constitutive androstane receptor (CAR) signaling pathway (AID 1224838); note: nearly all actives have a fitted effect of over 40% in size
Procedure, shortened: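 Compounds were titrated across 15 concentrations onto HepG2 cells double-stably expressing hCAR and a CYP2B6-2.2kb reporter, together with 50 nM CITCO (final). After 24 h at 37 C, luciferase activity was measured by luminescence.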

[12] = qHTS assay to identify small molecule antagonists of the estrogen related receptor signaling pathway with the pleiotropic PPARgamma coactivator (PGC) from Tox21 10K library - cell viability counter screen (AID 1224840; active = well fitted cell-killing curve with a large enough effect in the repeat runs, not every such curve was filed as active; note: nearly all actives have a fitted effect of over 40% in size)
Procedure, shortened: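 Step one, plate 2,000 PGC/ERR cells per well; step two, incubate 6 h at 37 C/5% CO2; step three, pin-transfer compounds; step four, incubate 17.5 h; step five, add CellTiter-Fluor and read fluorescence after 30 min.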

[13] = molecular target: Thyrotropin receptor (Homo sapiens) (UniProt P16473); test: qHTS assay to identify small molecule agonists of the thyroid stimulating hormone receptor (TSHR) signaling pathway (AID 1224843; calls by dose curve; note: nearly all actives have a fitted effect of over 45% in size)
Procedure, shortened: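 Cell line HEK293 with TSHR; density 800/well. Exposure 30 min RT. Readout HTRF cAMP (cAMP-d2/anti-cAMP-cryptate), 1 h RT before reading.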

[14] = molecular target: Nuclear receptor subfamily 1 group I member 3 (Homo sapiens) (UniProt Q14994); test: qHTS assay to identify small molecule agonists of the constitutive androstane receptor (CAR) signaling pathway (AID 1224839); note: nearly all actives have a fitted effect of over 15% in size; note: potency is the fitted concentration of half-maximal effect;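 for activation: HepG2 cells stably carrying human CAR and a CYP2B6 luciferase reporter; series mostly up to about 92 µM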
Procedure, shortened: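 Readout: firefly luciferase luminescence via ONE-Glo. System: HepG2 double-stable for hCAR and CYP2B6-2.2kb. Conditions: 15-point compound titration, PK11195 at 0.75 uM final, 24 h incubation.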

[15] = qHTS assay to identify small molecule antagonists of the estrogen related receptor signaling pathway with the pleiotropic PPARgamma coactivator (PGC) from Tox21 10K library (AID 1224841; call rule not given here; note: actives are mostly falling curves and most rising ones were filed inactive; nearly all actives have a fitted effect of over 50% in size; note: potency is the fitted concentration of half-maximal effect; for activity, negative = inhibition: series mostly up to about 92 µM)
Procedure, shortened: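 Antagonism in this quantitative HTS is taken from loss of luciferase signal in PGC/ERR cells. Cells (2,000/well) are treated with compounds in DMSO after a 6 h settling period and read by One-Glo luminescence after 18 h.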

[16] = qHTS assay to identify small molecule agonists of the estrogen related receptor signaling pathway with the pleiotropic PPARgamma coactivator (PGC) from Tox21 10K library (AID 1224842); note: nearly all actives have a fitted effect of over 15% in size
Procedure, shortened: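 PGC/ERR reporter cells (NTP line) were seeded 2,000 per well, rested 6 h at 37 C/5% CO2, then pin-dosed with compounds in DMSO for 18 h at 37 C; luciferase read by One-Glo luminescence after 30 min at room temperature.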

[17] = qHTS assay to identify small molecule antagonists of the estrogen related receptor (ERR) signaling pathway (AID 1224819;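 note: luminescence from an ERR-driven luciferase reporter measured with One-Glo reagent; series mostly up to about 46 µM; nearly all actives have a fitted effect of over 50% in size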)
Procedure, shortened: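 Compounds dissolved in DMSO were pin-transferred onto ERR cells that had been plated 6 h earlier, and cells were then incubated 18 h at 37 C; signal was luciferase luminescence via One-Glo.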

[18] = qHTS assay to identify small molecule agonists of the estrogen related receptor (ERR) signaling pathway (AID 1224820)
Procedure, shortened: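 Cells: ERR line from NTP, 2,000/well. Pre-incubation 6 h, 37 C/5% CO2. Compound (DMSO) pin transfer, 18 h 37 C. One-Glo, 30 min RT, luminescence.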

[19] = system: estrogen-related receptor alpha (ERRalpha) with PGC-1alpha coactivator, human; test: qHTS assay to identify small molecule antagonists of the estrogen related receptor signaling pathway with the pleiotropic PPARgamma coactivator (PGC) (AID 1224821; calls by dose curve)
Procedure, shortened: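 Luminescent read-out (One-Glo, 30 min at room temperature) following 18 h treatment of PGC/ERR cells at 37 C with compounds delivered in DMSO. Cells had settled 6 h at 37 C/5% CO2 before dosing.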

[20] = qHTS assay to identify small molecule agonists of the estrogen related receptor signaling pathway with the pleiotropic PPARgamma coactivator (PGC) (AID 1224823)
Procedure, shortened: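 Steps: plate PGC/ERR cells at 2,000 cells/well; incubate 6 h, 37 C/5% CO2; pin-transfer compounds (DMSO); incubate 18 h, 37 C; add One-Glo; 30 min RT; read luminescence.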
% is set by controls: 0 for no effect and ±100 for the full control effect.

Chain of Nuclear receptor subfamily 1 group I member 3 (Homo sapiens) (Q14994 whole entry, looked up): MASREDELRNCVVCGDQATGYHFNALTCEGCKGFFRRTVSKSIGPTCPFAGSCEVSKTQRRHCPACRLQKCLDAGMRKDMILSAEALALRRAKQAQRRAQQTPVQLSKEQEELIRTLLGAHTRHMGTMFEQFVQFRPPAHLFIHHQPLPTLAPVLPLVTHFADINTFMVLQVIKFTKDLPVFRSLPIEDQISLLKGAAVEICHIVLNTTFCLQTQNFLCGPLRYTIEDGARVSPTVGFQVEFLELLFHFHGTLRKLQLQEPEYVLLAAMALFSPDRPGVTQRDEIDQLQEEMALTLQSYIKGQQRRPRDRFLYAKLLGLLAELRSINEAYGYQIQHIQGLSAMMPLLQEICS
Chain of Thyrotropin receptor (Homo sapiens) (P16473 whole entry, looked up): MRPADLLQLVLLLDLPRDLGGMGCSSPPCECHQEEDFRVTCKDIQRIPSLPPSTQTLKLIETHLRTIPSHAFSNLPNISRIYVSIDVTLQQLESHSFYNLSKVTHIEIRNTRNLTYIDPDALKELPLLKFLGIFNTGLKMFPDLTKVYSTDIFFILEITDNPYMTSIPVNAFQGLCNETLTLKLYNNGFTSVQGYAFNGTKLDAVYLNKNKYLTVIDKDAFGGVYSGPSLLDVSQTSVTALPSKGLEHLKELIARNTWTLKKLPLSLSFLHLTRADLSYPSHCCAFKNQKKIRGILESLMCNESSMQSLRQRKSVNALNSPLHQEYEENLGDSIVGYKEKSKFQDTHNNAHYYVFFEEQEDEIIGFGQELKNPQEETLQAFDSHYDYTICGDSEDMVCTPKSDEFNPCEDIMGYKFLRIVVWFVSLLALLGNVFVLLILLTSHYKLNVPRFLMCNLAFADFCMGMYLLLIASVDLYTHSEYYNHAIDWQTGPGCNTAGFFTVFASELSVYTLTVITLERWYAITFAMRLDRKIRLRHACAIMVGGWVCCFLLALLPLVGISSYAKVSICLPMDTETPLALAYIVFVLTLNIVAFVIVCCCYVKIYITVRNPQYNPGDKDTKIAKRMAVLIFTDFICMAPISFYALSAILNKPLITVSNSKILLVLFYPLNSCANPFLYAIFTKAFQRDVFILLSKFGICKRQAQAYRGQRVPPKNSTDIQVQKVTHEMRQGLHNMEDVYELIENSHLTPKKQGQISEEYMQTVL
Chain of Luciferin 4-monooxygenase (Photinus pyralis) (P08659 whole entry, looked up): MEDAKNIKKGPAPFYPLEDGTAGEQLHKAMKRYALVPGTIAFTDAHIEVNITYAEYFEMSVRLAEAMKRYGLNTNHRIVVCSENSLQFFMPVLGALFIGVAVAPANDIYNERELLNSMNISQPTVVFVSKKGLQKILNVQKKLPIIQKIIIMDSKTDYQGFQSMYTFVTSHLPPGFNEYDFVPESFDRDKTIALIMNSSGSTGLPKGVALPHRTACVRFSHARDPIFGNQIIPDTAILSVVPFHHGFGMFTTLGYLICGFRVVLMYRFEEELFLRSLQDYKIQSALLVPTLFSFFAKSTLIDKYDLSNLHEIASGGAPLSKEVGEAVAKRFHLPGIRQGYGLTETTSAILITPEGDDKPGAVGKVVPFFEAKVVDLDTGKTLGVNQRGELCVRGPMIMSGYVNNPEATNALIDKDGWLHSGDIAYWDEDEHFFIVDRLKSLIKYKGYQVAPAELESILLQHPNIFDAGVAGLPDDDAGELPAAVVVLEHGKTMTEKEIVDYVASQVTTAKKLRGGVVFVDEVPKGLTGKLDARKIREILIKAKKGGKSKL

CC(=O)N[C@@H](CS)C(=O)O
inactive: Potency [1] | Potency [2] | Potency [3] | Potency [4] | Potency [5] | Potency [6] | Potency [7] | Potency [8] | Potency [9] | Potency [10] | Potency [11] | Potency [12] | Potency [13]

CC(=O)OCC1=C(C(=O)O)N2C(=O)[C@@H](NC(=O)Cc3cccs3)[C@H]2SC1
inactive: Potency [1] | Potency [2] | Potency [3] | Potency [4] | Potency [5] | Potency [6] | Potency [7] | Potency [8] | Potency [9] | Potency [10] | Potency [11] | Potency [12]

c1ccc2n[nH]nc2c1
inactive: Potency [1] | Potency [2] | Potency [3] | Potency [4] | Potency [7] | Potency [8] | Potency [9] | Potency [10] | Potency [11] | Potency [14] | Potency [12] | Potency [13]

CCCNC(C)C(=O)Nc1ccccc1C (centres undefined)
inactive: Potency [1] | Potency [2] | Potency [3] | Potency [4] | Potency [5] | Potency [6] | Potency [7] | Potency [8] | Potency [9] | Potency [10] | Potency [11] | Potency [12] | Potency [13]

NC12CC3CC(CC(C3)C1)C2
inactive: Potency [1] | Potency [2] | Potency [3] | Potency [4] | Potency [5] | Potency [6] | Potency [7] | Potency [8] | Potency [9] | Potency [10] | Potency [12]

CCC(C)(Oc1ccc(C2(c3ccc(OC(C)(CC)C(=O)O)cc3)CCCCC2)cc1)C(=O)O (centres undefined)
inactive: Potency [1] | Potency [2] | Potency [3] | Potency [4] | Potency [7] | Potency [8] | Potency [9] | Potency [10] | Potency [11] | Potency [12] | Potency [15] | Potency [16]

c1cnc2cc3c(cc2n1)C1CNCC3C1
inactive: Potency [1] | Potency [2] | Potency [3] | Potency [4] | Potency [5] | Potency [17] | outcome [18] | Potency [19] | Potency [6] | outcome [20] | Potency [7] | Potency [8] | Potency [9] | Potency [10] | Potency [11] | Potency [14] | Potency [12] | Potency [15] | Potency [16]

C#CC(C)(CC)OC(=O)c1ccccc1C(=O)O (centres undefined)
inactive: Potency [1] | Potency [2] | Potency [3] | Potency [4] | Potency [7] | Potency [8] | Potency [9] | Potency [10] | Potency [11] | Potency [14] | Potency [12] | Potency [15] | Potency [16]

CC1=C(C=O)C(C)(C)CC=C1
inactive: Potency [1] | Potency [2] | Potency [3] | Potency [4] | Potency [7] | Potency [8] | Potency [9] | Potency [10] | Potency [11] | Potency [14] | Potency [12] | Potency [15] | Potency [16] | Potency [13]

O=C(O)Cn1cnnn1
inactive: Potency [1] | Potency [2] | Potency [3] | Potency [4] | Potency [7] | Potency [8] | Potency [9] | Potency [10] | Potency [11] | Potency [14] | Potency [12] | Potency [15] | Potency [16] | Potency [13]

NCCO
inactive: Potency [1] | Potency [2] | Potency [3] | Potency [4] | Potency [5] | Potency [6] | Potency [7] | Potency [8] | Potency [10] | Potency [12] | Potency [13]

CCOc1ccc2c(c1)C(C)=CC(C)(C)N2
inactive: Potency [1] | Potency [2] | Potency [3] | Potency [7] | Potency [9] | Potency [10] | Potency [11] | Potency [12] | Potency [15] | Potency [16] | Potency [13]
active: Potency [4] 54.2 µM and 61.1 µM | Potency [8] 56.1 µM and 63.3 µM | Potency [14] 27.2 µM and 27.3 µM

NC(Cc1ccc(Cl)cc1)C(=O)O (centres undefined)
inactive: activity change, negative = cytotoxicity [1] 5.89% [at 0.29 µM] | activity change, negative = cytotoxicity [2] 2.93% [at 0.349 µM] | activity, negative = inhibition [3] 4.68% [at 0.349 µM] | activation [4] 0.724% [at 0.756 µM] | Potency [5] | Potency [17] | outcome [18] | Potency [19] | Potency [6] | outcome [20] | viability change, negative = cytotoxic [7] -4.51% [at 0.349 µM] | activity change, negative = inhibition [8] 3.14% [at 0.435 µM] | activity change, negative = cytotoxicity [10] 6.69% [at 0.349 µM] | activity, negative = inhibition [11] -14.1% [at 0.349 µM] | viability change, negative = cytotoxic [12] -10% [at 0.349 µM] | activity, negative = inhibition [15] 0.39% [at 0.349 µM] | activation [16] 0.108% [at 0.349 µM] | activation [13] -0.308% [at 0.349 µM]

C=CC(=O)OCCCCCCCC
active: Potency [15] 13.7 µM
inactive: Potency [1] | Potency [2] | Potency [3] | Potency [4] | Potency [7] | Potency [8] | Potency [9] | Potency [10] | Potency [11] | Potency [14] | Potency [12] | Potency [16] | Potency [13]

CCn1cc(C(=O)O)c(=O)c2cc(F)c(N3CCNC(C)C3)c(F)c21 (centres undefined)
inactive: Potency [1] | Potency [2] | Potency [3] | Potency [4] | Potency [5] | Potency [17] | outcome [18] | Potency [19] | Potency [6] | outcome [20] | Potency [7] | Potency [8] | Potency [9] | Potency [10] | Potency [11] | Potency [14] | Potency [12] | Potency [15] | Potency [16]
